Results reported in PubChem BioAssay (NCATS).
Unmarked numbers belong to inactive results. Inconclusive results are not listed. Where a call stands in place of a potency, no number is given. The source made the active and inactive calls. The call rests on the fitted dose curve; in most records, active means well fitted curve in the direction sought with a large enough effect; inconclusive means small, poorly fitted or top-dose-only effect, or another doubt; inactive means no such curve, though single readings can be large; an effect the other way counts as inactive or inconclusive.

What was measured:
[1] = molecular target: Glutathione peroxidase 1 (Homo sapiens) (UniProt P07203); test: Primary qHTS Assay for Inhibitors of Recombinant Selenoprotein Glutathione Peroxidase 1 (GPX1) (AID 1845191); conditions: recombinant GPX1, GR-coupled NADPH fluorescence, 15 min; series mostly up to 48.8 µM; further: nearly all actives have a fitted effect of over 65% in size
Chain of Glutathione peroxidase 1 (Homo sapiens) (P07203 whole entry, looked up): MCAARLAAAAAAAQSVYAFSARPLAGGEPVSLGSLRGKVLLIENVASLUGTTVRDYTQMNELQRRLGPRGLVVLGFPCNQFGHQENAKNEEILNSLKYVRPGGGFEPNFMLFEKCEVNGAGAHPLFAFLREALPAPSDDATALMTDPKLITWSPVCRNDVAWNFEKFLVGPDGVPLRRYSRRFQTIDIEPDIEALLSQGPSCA
Method in brief: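 GPX1 10 nM, GR 100 nM, GSH 1 mM, NADPH 0.5 mM, CHP 0.5 mM (final). 30-min cpd preincubation, RT. Ex340/Em450 read t=0, t=15 min.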

[2] = molecular target: Phospholipid hydroperoxide glutathione peroxidase GPX4 (Homo sapiens) (UniProt P36969); test: Primary qHTS Assay for Inhibitors of Recombinant Selenoprotein Glutathione Peroxidase 4 (GPX4) (AID 1845192); conditions: recombinant GPX4, GR-coupled NADPH fluorescence, 15 min; series mostly up to 50 µM; further: nearly all actives have a fitted effect of over 65% in size
Chain of Phospholipid hydroperoxide glutathione peroxidase GPX4 (Homo sapiens) (P36969 whole entry, looked up): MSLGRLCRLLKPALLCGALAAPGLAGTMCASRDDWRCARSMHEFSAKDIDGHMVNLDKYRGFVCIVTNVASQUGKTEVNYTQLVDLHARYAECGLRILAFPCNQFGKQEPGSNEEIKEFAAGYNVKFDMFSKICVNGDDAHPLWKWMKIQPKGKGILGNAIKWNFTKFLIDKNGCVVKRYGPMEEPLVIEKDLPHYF
Method in brief: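 qHTS, GR-coupled: GPX4 200 nM + cpd 30 min RT → GSH 1 mM, NADPH 0.5 mM, GR 100 nM → CHP 0.5 mM start; fluor 340/450 at t0 and t15 min; no-enzyme wells as control.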

[3] = molecular target: Luciferin 4-monooxygenase (Photinus pyralis) (UniProt P08659); test: Primary firefly luciferase (FLuc) qHTS assay for identification of artifact compounds. (AID 1845220); conditions: purified firefly luciferase, luminescence, 5 min; series mostly up to 54.1 µM; further: nearly all actives have a fitted effect of over 60% in size
Method in brief: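 qHTS, 15 min compound preincubation with substrate (10 uM luciferin, 10 uM ATP) at RT, then 10 nM FLuc; 5 min; luminescence; % inhibition vs no-enzyme/DMSO controls, 4-parameter Hill fit.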

[4] = Primary fluorescence-based thiol-reactive (MSTI) qHTS assay for identification of artifact compounds. (AID 1845221); conditions: MSTI thiol-reactivity probe, 1 h; series mostly up to 53.8 µM; further: nearly all actives have a fitted effect of over 65% in size; further: potency means the concentration at half of the fitted maximal effect
Method in brief: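 qHTS titration of compound; 4 uM MSTI, PBS pH 7.4, 2% DMSO; 1 h RT, dark; fluorescence 525/598 nm; normalized to Acetyl-MSTI and MSTI; 4-parameter Hill fit.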

[5] = tested on: Nanoluciferase (engineered Oplophorus gracilirostris luciferase); test: Primary Nanoluciferase (NLuc) qHTS assay for identification of artifact compounds. (AID 1845222); conditions: NLuc-conditioned medium, Nano-Glo luminescence, 5 min; series mostly up to 54.1 µM
Method in brief: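 Luminescence read-out of secreted NLuc in S16 cell conditioned medium (1:55); compounds tested with 15 min RT preincubation, then Nano-Glo substrate 1:100, 5 min. % inhibition vs no-enzyme and DMSO controls, 4-parameter Hill fit.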

[6] = Primary redox qHTS assay for identification of artifact compounds. (AID 1845223); conditions: Amplex Red/HRP redox cycling with DTT, fluorescence; series mostly up to 53.8 µM
Method in brief: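 Redox-cycling detection via DTT (250 uM final) oxidation coupled to Amplex Red (25 uM)/HRP (250 mU/mL) in HBSS. 15 min preincubation plus 30 min after DTT, room temperature. Ex/Em 525/598 nm; 4-parameter Hill fit against DMSO and 10 uM DA3003.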

Structure (SMILES) | Potency [1] | Potency [2] | Potency [3] | Potency [4] | Potency [5] | Potency [6]
CC(=O)OC[C@]12[C@H](OC(C)=O)C(=O)[C@@H]3[C@@H](OC(C)=O)[C@@]14O[C@@]3(C)COC(=O)c1cccnc1[C@@H](C)[C@H](C)C(=O)O[C@@H]([C@H](O)[C@@H]2OC(C)=O)[C@]4(C)O | inactive | inactive | inactive | inactive | inactive | –
C=CC1C(OC2OC(CO)C(O)C(O)C2O)OC=C(C(=O)OC)C1CC1CC(=O)CC(CCc2ccc(O)cc2)O1 (stereo unspecified) | inactive | inactive | inactive | inactive | inactive | –
O=C(c1cccc(Cl)c1F)N1CCN(Cc2cccc(Nc3nccs3)n2)CC1 | inactive | inactive | inactive | inactive | inactive | –
C=C[C@H]1C(O[C@@H]2O[C@H](CO)[C@@H](O)[C@H](O)[C@H]2O)OC=C2C(=O)N3CCc4c([nH]c5ccccc45)C3CC21 (stereo partly specified) | inactive | inactive | inactive | inactive | inactive | inactive
CC(=O)O[C@@](C)(C(=O)/C=C/C(C)(C)O)[C@H]1[C@H](O)C[C@@]2(C)[C@@H]3CC=C4[C@@H](C=C(O)C(=O)C4(C)C)[C@]3(C)C(=O)C[C@]12C | inactive | inactive | inactive | inactive | inactive | –
CC(C)=CCC[C@](C)(O)[C@H]1CC[C@]2(C)[C@@H]1[C@H](O)CC1[C@@]3(C)CC[C@H](O)C(C)(C)C3[C@@H](O[C@@H]3O[C@H](CO)[C@@H](O)[C@H](O)[C@H]3O[C@@H]3OC[C@@H](O)[C@H](O)[C@H]3O)C[C@]12C (stereo partly specified) | inactive | inactive | inactive | inactive | inactive | inactive
COC(=O)C[C@H]1[C@]2(C)C3=C(C)[C@H](c4ccoc4)C[C@H]3O[C@@H]2[C@H](OC(C)=O)C2[C@](C)(C(=O)OC)C=CC(=O)[C@@]21C (stereo partly specified) | inactive | inactive | inactive | 13 µM (active) | inactive | –
CCC(O)C(C)C1CCC(C(C)C(=O)O)O1 (stereo unspecified) | inactive | inactive | inactive | 10.6 µM (active) | inactive | –
CC(=O)OC[C@@]12C(=O)C[C@@H](C)[C@]3(C[C@@H](c4ccoc4)O[C@H]3OC(C)=O)[C@H]1CCC[C@]21CO1 | inactive | inactive | inactive | inactive | inactive | –
CCCn1c(=O)c2[nH]c(-c3ccc(OCC(=O)O)cc3)nc2n(CCC)c1=O | inactive | inactive | inactive | inactive | inactive | inactive
COc1ccc([C@@H]2OC[C@H]3[C@@H]2CO[C@@H]3c2ccc(OC3OC(CO)C(O)C(O)C3O)c(OC)c2)cc1OC (stereo partly specified) | inactive | inactive | inactive | 8.22 µM (active) | inactive | –
CC(=O)OCC1(O)CCC2C(COC3OC(CO)C(O)C(O)C3OC(=O)/C=C/c3ccc(O)cc3)=COC(OC(=O)CC(C)C)C21 (stereo unspecified) | inactive | inactive | inactive | inactive | inactive | –
COc1cccc(C(=O)N2CCN(C(=O)COc3cccc(C)c3)CC2)c1OC | inactive | inactive | inactive | inactive | inactive | –
C[C@]12C=C[C@@]3(CCC4[C@](C)(CO)CCC[C@@]4(C)C3CC1)C2 (stereo partly specified) | inactive | inactive | inactive | inactive | inactive | inactive
CC(=O)OC1C[C@@]2(C)[C@@H](CC[C@@H](C)[C@]23Cc2c(O)cc4c(c2O3)CNC4=O)C(C)(C)[C@@H]1O (stereo partly specified) | inactive | inactive | inactive | inactive | inactive | –
COC(=O)CCc1cc2ccoc2c(OC)c1O[C@@H]1O[C@H](CO)[C@@H](O)[C@H](O)[C@H]1O | inactive | inactive | inactive | inactive | inactive | inactive
C=C1CCC2C(C)(C)C(O)CCC2(C)C1CCC(C)CCO (stereo unspecified) | inactive | inactive | inactive | 16.5 µM (active) | inactive | –
CC(=O)O[C@@H]1[C@@H](CO)O[C@@](CO)(O[C@H]2O[C@H](COC(=O)/C=C/c3ccccc3)[C@@H](O)[C@H](O)[C@H]2O)[C@H]1O | inactive | inactive | inactive | 4.62 µM (active) | inactive | inactive
CC1CCC23COC(=O)C2=CC(O)CC3C1(C)CCC1=CC(O)OC1=O (stereo unspecified) | inactive | inactive | inactive | 3.29 µM (active) | inactive | –
COC(=O)N[C@@H](C)CNc1nccc(-c2cn(C(C)C)nc2-c2cc(Cl)cc(NS(C)(=O)=O)c2F)n1 | inactive | inactive | inactive | inactive | inactive | –
CCCC(=O)NCCc1csc(-c2ccc(Cl)cc2)n1 | inactive | inactive | inactive | inactive | inactive | –
COc1cccc(Nc2ncnn3ccc(CN4CC[C@@H](N)[C@H](O)C4)c23)c1 | inactive | inactive | inactive | inactive | inactive | –
CC(=O)OC1C(O)CC2(C)C(CCC(C)C23Cc2c(O)cc(CO)c(C=O)c2O3)C1(C)C (stereo unspecified) | inactive | inactive | inactive | inactive | inactive | –
